Screening data from PubChem.
m-calpain inh: inhibitors of pig calpain II | AID 1236 | actives 0.37% (n = 220,000) | inhibition, % at 16 µM | purified calpain II, fluorogenic peptide substrate, 30 min;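 active means inhibition above about 50%, limit read from the data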
S1P3 antagonist: blocks the human S1P3 receptor; actives 0.27% (n = 170,000); inhibition, % at 4.98 µM; CHO S1P3 NFAT-BLA reporter, FRET fluorescence, antagonist mode;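 active means inhibition above the plate cutoff, the mean inhibition of test wells on that plate plus 3 SD, cut at about 28% in these data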;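 further: cells challenged with S1P at its EC80 of 0.8 µM; blue over green emission ratio from cleaved BLA substrate after 4 h stimulation; 0% = S1P-stimulated wells and 100% = unstimulated DMSO-only wells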
Target sequence (Q99500 whole entry, looked up): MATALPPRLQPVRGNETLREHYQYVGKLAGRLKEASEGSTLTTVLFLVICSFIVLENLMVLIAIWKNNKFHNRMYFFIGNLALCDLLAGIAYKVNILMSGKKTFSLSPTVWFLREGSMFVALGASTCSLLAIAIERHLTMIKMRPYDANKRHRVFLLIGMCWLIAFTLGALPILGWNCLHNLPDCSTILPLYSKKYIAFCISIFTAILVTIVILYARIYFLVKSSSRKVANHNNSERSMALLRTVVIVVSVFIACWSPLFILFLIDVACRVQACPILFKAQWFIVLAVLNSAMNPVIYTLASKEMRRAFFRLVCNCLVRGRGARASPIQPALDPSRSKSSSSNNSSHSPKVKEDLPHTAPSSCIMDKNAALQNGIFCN
PERK inh: human PERK inhibition, primary cell-based screen. inhibition, % at 5.6 µM. CHO PERK-DD fusion, SEAP luminescence translation reporter. actives 0.17% (n = 220,000). Q9NZJ5;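 active means inhibition above the mean inhibition of all tested compounds plus 3 SD, set separately per screening campaign, cut at about 2.9% in these data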;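 further: PERK kinase domain activated by AP20187 dimerizer at 100 nM; 0% = DMSO with dimerizer and 100% = rapamycin at 8.4 µM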
S1P4 agonist: agonists of human S1P4 receptor; O95977; S1P4-expressing cell line, agonist reporter assay; activation, % at 4.98 µM; actives 0.35% (n = 220,000); AID 1509; in the data active means activation above about 11%;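 further: 0% = DMSO vehicle and 100% = reference agonist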
S1P4 antag: antagonists of human S1P4 receptor. O95977. S1P4-expressing cells, antagonist mode, reporter read-out. inhibition, % at 4.98 µM. actives 0.26% (n = 220,000). AID 1510; in the data active means inhibition above about 29%;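 further: 0% = wells stimulated with agonist and 100% = vehicle wells without agonist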
Starred values were filed as active, the others as inactive; i = inactive; · = not tested or not shown. Sampled rows, rich in hits. Any-hit rate of the full collection: about 1.3%.

SMILES	m-calpain inh	S1P3 antagonist	PERK inh	S1P4 agonist	S1P4 antag
COc1cc(/C=N/NS(=O)(=O)c2ccc(C)cc2)ccc1OCc1ccc(C(=O)O)cc1	49	2	2.9*	-1	5
COc1ccc(C(=O)Cc2ccccc2)cc1OC	-6	-28	4.8*	0	-16
Cc1ccccc1Cn1c(=O)n(CC2CCC(C(=O)NCCc3ccccc3)CC2)c(=O)c2ccccc21 (stereo not drawn)	66*	-15	1	2	-6
COc1cccc2c1OC1(CCN(C(C)C)CC1)N1N=C(c3cccnc3)CC21 (stereo not drawn)	30	3	1	-1	-5
NC1=NC(=Nc2cccc(S(N)(=O)=O)c2)c2ccccc21	-19	-7	4.0*	0	0
O=C1CC(c2ccccc2Cl)c2c(sc3c(=O)[nH]c(CCl)nc23)N1 (stereo not drawn)	-8	-12	1	2	-9
O=[N+]([O-])c1cc(C(F)(F)F)ccc1NCCc1c[nH]c2ccc(O)cc12	52*	·	0	-5	-7
CN(C)c1nc(N)nc(-c2nc3ccccc3s2)n1	-10	60*	1	1	-5
CC(C)(CO)CNC(=O)c1ccc(OC2CCN(C(=O)C3CC3)CC2)cc1	-10	-2	2	0	2
CC1=C(C(=O)OCC2CCCO2)C(c2ccc(C)o2)C2=C(CC(c3ccc(F)cc3)CC2=O)N1 (stereo not drawn)	14	2	-1	-1	-27
Cc1ncsc1CCOC(=O)C12CC3CC(CC(C3)C1)C2	67*	·	-1	2	2
CCOC(=O)N1CCC(c2cc(=O)n3[nH]c(C)c(-c4ccc(F)cc4)c3n2)CC1	-72	6	0	1	-28
COc1ccc(N(CC(=O)N2CCN(c3ccc(Cl)cc3)CC2)S(=O)(=O)c2c(C)n[nH]c2C)cc1	-24	-29	0	1	12
CC12CS(=O)(=O)CC1SC(=S)N2Cc1ccccc1 (stereo not drawn)	-18	-17	1	0	6
COCC(C)NC(=O)CCS(=O)(=O)c1nc(-c2ccc(OC)cc2)cc(C(F)(F)F)n1 (stereo not drawn)	i	-31	0	-1	-5
CCCCN=C(C)c1c(O)c2ccccc2oc1=O	73*	-2	0	5	-10
CCN(CC)CC(=O)N1c2ccccc2CCc2ccc(NC(=O)c3cc(OC)c(OC)c(OC)c3)cc21	-25	-10	0	1	-9
COc1ccc(C(=S)Nc2ccc(C)cc2)cc1	5	·	1	1	5
COc1ccc(C(=O)Nc2cccc(C)c2)cc1S(=O)(=O)N1CCOCC1	-10	-7	-1	1	-35
Cc1c(=O)n(OCc2ccccc2F)c2ccccc2[n+]1[O-]	73*	-4	1	0	-5
CCOC(=O)C(CC)(CC)C(=O)/C=C/c1ccc(Br)cc1	6	·	3.2*	-2	-12
CC(=O)c1c(C(C)=O)c(C)n(Cc2ccccc2)c1C	3	36	0	1	-18
Cc1ccc(N(C(=O)CCl)C(C(=O)NC2CCCCC2)c2cccnc2)cc1C (stereo not drawn)	102*	-10	-1	2	2
Brc1ccc(CSc2nnc(Cc3c[nH]c4ccccc34)o2)cc1	70*	30	1	2	-4
CCC1CCCCN1C(=O)c1ccc(OC2CCN(C(=O)C3CC3)CC2)cc1 (stereo not drawn)	57*	18	1	0	8
SMILES	m-calpain inh	S1P3 antagonist	PERK inh	S1P4 agonist	S1P4 antag
O=C1NC(=S)S/C1=C\c1ccc(SCc2ccco2)o1	52*	7	1	1	-13
Cc1ccc(NC(=S)NCCSc2ccc(Cl)cc2)cc1	12	-8	0	0	-3
CC1CCC(NC(=O)Cn2cc3c(n2)CCCC3)CC1 (stereo not drawn)	12	-2	2	-2	-12
O=C(COC(=O)CCSc1ccccc1)NCc1ccccc1	15	-11	-1	1	0
Cc1cc(C)c(NC2=NS(=O)(=O)c3ccccc32)c(C)c1	4	·	3.6*	2	-5
S=c1[nH]nc(C2COc3ccccc3O2)o1 (stereo not drawn)	-32	4	3.0*	-1	-1
Cc1n[nH]c(=O)nc1NCCN(C)C	-24	-9	3.5*	0	7
CC(=O)Nc1cccc(NC(=O)CSc2nnnn2C)c1	-28	70*	0	-1	-10
COC(=O)c1ccc(N2C(=O)C3CC(C)=C(C)CC3C2=O)cc1 (stereo not drawn)	59*	4	0	-1	11
COc1cccc(CNC(=O)CNC(=S)N(Cc2ccccc2)Cc2ccccc2F)c1	54*	3	-1	-1	-5
CCN1CCc2c(sc(NC(=S)NC(=O)c3ccco3)c2C(N)=O)C1	-6	-19	1	1	6
COc1cccc(CNc2ccc(F)c([N+](=O)[O-])c2)c1O	84*	-7	1	2	6
Cc1ccc(C(C(=O)NC2CCCC2)N(C(=O)Cc2cccs2)c2ccc(C)c(C)c2)o1 (stereo not drawn)	63*	·	0	1	5
CCc1cc2c(=O)n(CCC(C)C)c(=S)[nH]c2s1	5	-2	-1	2	-21
Cc1ccc(CN=C(N)Nc2nc(C)cc(C)n2)cc1	-10	-5	0	2	-6
O=C(O)c1ccccc1NSc1ccccc1[N+](=O)[O-]	-25	-28	0	-1	7
Oc1ccccc1-c1cc(-c2ccc3c(c2)OCCO3)n[nH]1	54*	·	0	1	-23
O=C(Cn1cnc2ccccc2c1=O)Nc1nc2ccccc2s1	-20	-7	0	1	-6
Cc1cc(NC(=O)C2CC(=O)N(c3ccccc3)C2)no1 (stereo not drawn)	4	-25	2	2	-8
CCN(CC)c1ccc(NC(=S)Nc2ccc(F)cc2)cc1	4	-20	0	0	0
Cc1cc(/C=C2/C(=N)N3C(=NC2=O)SN=C3S(C)(=O)=O)c(C)n1-c1ccccc1F	-65	-13	3.4*	2	2
CSc1nnc(CCCCCCCCc2nnc(SC)o2)o1	12	-10	1	0	-2
CN(C)S(=O)(=O)c1ccc2c(c1)nc(CCC(=O)NCc1ccc(Cl)cc1)n2C	51*	-2	1	0	6
CCOC(=O)CSc1nc2sc(C)c(C)c2c(=O)n1C	-5	-27	0	-3	0
CSc1nc(Oc2ccc(Cl)cc2)c2sccc2n1	31	·	1	-3	-12
CCCCCCCCCCCCCCCC[n+]1cccc2ccccc21	99*	21	1	2	-14
CC(=O)Nc1ccc(S(=O)(=O)Nc2nc3ccccc3nc2Nc2cccc(S(N)(=O)=O)c2)cc1	1	-15	1	4	14
CCOC(=O)c1c(NC(=O)c2nn(CC)cc2Br)c(C#N)cn1-c1ccccc1	10	59*	-1	2	-16
O=C1NC(=S)S/C1=C\c1cc2ccccc2nc1N1CCCCC1	56*	-17	0	1	5
Cc1c(C(=O)OCCOC(C)C)[nH]c2c1C(=O)CC(c1ccco1)C2 (stereo not drawn)	-64	54*	1	-1	15
